# Measurements published in PubChem BioAssay (NCATS).
# Several values for one entry are separate records, joined by “and”; a condition that tells them apart may be missing. Equal entries are not always repeated. Results filed as inconclusive are left out. A call without a number means that no potency is given here. Activity calls are given as the source filed them. Unless noted, the call rests on the fitted dose curve; in most records, active means well fitted curve in the direction sought with a large enough effect; inconclusive means small, poorly fitted or top-dose-only effect, or another doubt; inactive means no such curve, though single readings can be large; an effect the other way counts as inactive or inconclusive.
# How the values were obtained:
# [1] = Validation of Assay for Modulators of Lamin A Splicing (AID 1459; active means well fitted curve in the direction sought with a large enough effect in the signal ratio; the % refers to the signal ratio;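 further: cells exposed to compound for two days before reading; ratio rise marks activators and ratio drop marks inhibitors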)
# Outline: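 Dual-reporter HeLa S3 line (lamin A-EGFP minigene, DsRed2) treated with compounds 48 hrs, 0.5% DMSO final. Endpoint: EGFP/DsRed2 total intensity ratio from laser-scanning microplate cytometry.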
# [2] = qHTS Assay for Lipid Storage Modulators (AID 1519; calls by dose curve); details: Drosophila S3 cells, BODIPY lipid droplet/cell ratio, laser cytometry, cells loaded with oleic acid; for activity change, negative = inhibition: at 57.5 µM (top of the series)
# Outline: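 Cells seeded at 5,000 per well were treated with compounds over a concentration series and loaded with oleic acid (400 uM, as added). Lipid droplet fluorescence (488 nm excitation, 500-530 nm channel) was read by laser-scanning cytometry and normalized to 20 uM Triacsin C.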
# [3] = biological target: DNA repair nuclease/redox regulator APEX1 (Homo sapiens) (UniProt P27695); assay: qHTS Validation Assay for Inhibitors of the Human Apurinic/apyrimidinic Endonuclease 1 (APE1) (AID 1705;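 further: TAMRA fluorescence gain over two minutes as APE1 cuts a quenched THF abasic duplex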)
# Chain of DNA repair nuclease/redox regulator APEX1 (Homo sapiens) (P27695 whole entry, looked up): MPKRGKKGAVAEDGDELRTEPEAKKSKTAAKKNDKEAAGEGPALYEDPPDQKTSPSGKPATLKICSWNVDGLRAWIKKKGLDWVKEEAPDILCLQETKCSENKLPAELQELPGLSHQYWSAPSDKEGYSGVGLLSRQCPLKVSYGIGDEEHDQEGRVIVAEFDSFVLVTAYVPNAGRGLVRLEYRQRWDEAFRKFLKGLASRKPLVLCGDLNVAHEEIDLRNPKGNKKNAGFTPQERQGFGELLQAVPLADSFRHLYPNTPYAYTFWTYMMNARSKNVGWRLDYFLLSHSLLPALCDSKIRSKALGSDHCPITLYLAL
# Outline: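 Substrate: 50 nM final fluorophore/quencher THF-abasic duplex. Enzyme preincubated with compounds 15 min, RT. Progress derived from fluorescence difference, third minus first kinetic read.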
# [4] = Counterscreen for APE1 Inhibitors: Fluorescent Dye Displacement Validation Assay (AID 1707)
# Outline: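 Thiazole Orange (250 nM) bound to 50 nM TAMRA-labelled dsDNA with tetrahydrofuran abasic site; displacement by DNA-binding compounds lowers fluorescence. Buffer 50 mM Tris-HCl pH 7.5, 50 mM NaCl, 2 mM MgCl2, 0.01% Tween-20; endpoint read at 480/540 nm.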
# [5] = biological target: Endonuclease 4 (Escherichia coli (strain K12)) (UniProt P0A6C1); assay: Counterscreen for APE1 Inhibitors: qHTS Validation Assay for Inhibitors of Endonuclease IV (AID 1708)
# Outline: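 qHTS concentration-response format; LOPAC1280 tested under APE1-screen conditions. 2 nM enzyme, 15 min compound preincubation at RT, then 50 nM TAMRA/BHQ-2 abasic substrate; kinetic fluorescence read, three reads at 60 s intervals.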
# [6] = qHTS for differential inhibitors of proliferation of Plasmodium falciparum line GB4 (AID 1816); details: Potency: Plasmodium falciparum GB4 proliferation inhibition;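 further: parasite growth measured after 72 h incubation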; further: potency means the concentration at half of the fitted maximal effect
# [7] = qHTS for differential inhibitors of proliferation of Plasmodium falciparum line 3D7 (AID 1876);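 further: parasite growth measured after three days of culture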
# [8] = qHTS for differential inhibitors of proliferation of Plasmodium falciparum line D10 (AID 1877);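 further: parasites grown with compound for 72 h before DNA staining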; further: potency means the concentration at half of the fitted maximal effect
# [9] = qHTS for differential inhibitors of proliferation of Plasmodium falciparum line Dd2 (AID 1882); details: Potency: Plasmodium falciparum Dd2 proliferation inhibition; further: nearly all actives have a fitted effect of over 65% in size; further: potency means the concentration at half of the fitted maximal effect
# Outline: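 Dd2-infected erythrocytes (0.3% parasitemia, 2.5% hematocrit final) incubated with compound 72 h at 37 C, 5% CO2; lysed with saponin/Triton buffer containing SYBR Green I, incubated overnight in the dark, then read by fluorescence (485/535 nm). Normalized to 0.29 uM artemisinin and DMSO.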
# [10] = qHTS for differential inhibitors of proliferation of Plasmodium falciparum line W2 (AID 1883); details: Potency: Plasmodium falciparum W2 proliferation inhibition;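 further: parasites grown with compound for 72 h before lysis and staining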; further: potency means the concentration at half of the fitted maximal effect
# [11] = qHTS for differential inhibitors of proliferation of Plasmodium falciparum line HB3 (AID 1886); details: Potency: Plasmodium falciparum HB3 proliferation inhibition;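 further: parasites grown with compound for 72 h before SYBR Green readout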; further: potency means the concentration at half of the fitted maximal effect
# [12] = qHTS Assay for Modulators of Human Peripheral Myelin Protein 22 (PMP22) Expression/Activity (AID 1967; active means well fitted curve in the direction sought with a large enough effect in the signal ratio; the % refers to the signal ratio)
# Outline: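 Engineered MSC80 cells, Pmp22-promoter green and EF-alpha red luciferase reporters; 24h compound treatment at 37 °C. Concentration-response fits on green, red and ratio signals, each overlap-corrected, with %Activity normalized to untreated wells.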
# [13] = biological target: Ferritin light chain (Equus caballus) (UniProt P02791); assay: qHTS Validation Assay for Identification of Novel General Anesthetics (AID 2323)
# Chain of Ferritin light chain (Equus caballus) (P02791 2-175 limits assumed): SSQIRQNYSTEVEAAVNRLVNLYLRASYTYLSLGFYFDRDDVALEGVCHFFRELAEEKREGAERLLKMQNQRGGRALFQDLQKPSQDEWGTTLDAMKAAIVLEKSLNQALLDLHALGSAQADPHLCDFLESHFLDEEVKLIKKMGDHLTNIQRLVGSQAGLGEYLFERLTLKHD
# Outline: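 Normalized fluorescence response, scaled between free 1-AMA and 1-AMA/apoferritin complex, fitted to a four-parameter Hill equation for concentration-effect values. Binding mix: 10 uM horse-spleen apoferritin, 50% saturated 1-AMA in PBS; read 380/535 nm after 10 min.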
# [14] = biological target: ATP-dependent DNA helicase Q1 (Homo sapiens) (UniProt P46063); assay: qHTS Validation Assay for Inhibitors of RecQ-Like Dna Helicase 1 (RECQ1) (AID 2353)
# Chain of ATP-dependent DNA helicase Q1 (Homo sapiens) (P46063 whole entry, looked up): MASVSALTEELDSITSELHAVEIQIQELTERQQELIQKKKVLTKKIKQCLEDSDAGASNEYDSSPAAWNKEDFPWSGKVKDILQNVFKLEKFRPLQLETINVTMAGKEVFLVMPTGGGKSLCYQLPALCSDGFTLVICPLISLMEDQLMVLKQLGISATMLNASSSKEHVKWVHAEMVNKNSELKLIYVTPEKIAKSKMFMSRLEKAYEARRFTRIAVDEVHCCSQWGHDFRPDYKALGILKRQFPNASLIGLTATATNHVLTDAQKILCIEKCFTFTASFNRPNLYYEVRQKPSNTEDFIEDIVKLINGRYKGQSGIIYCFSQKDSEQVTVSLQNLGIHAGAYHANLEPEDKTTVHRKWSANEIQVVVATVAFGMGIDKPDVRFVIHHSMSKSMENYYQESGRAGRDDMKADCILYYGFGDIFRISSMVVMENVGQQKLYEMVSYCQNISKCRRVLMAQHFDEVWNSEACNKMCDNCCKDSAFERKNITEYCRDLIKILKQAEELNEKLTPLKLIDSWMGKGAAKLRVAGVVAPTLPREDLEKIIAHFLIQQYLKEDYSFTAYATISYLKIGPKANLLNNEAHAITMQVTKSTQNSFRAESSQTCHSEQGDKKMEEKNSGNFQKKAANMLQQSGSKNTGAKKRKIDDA
# Outline: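 50 nM RECQ1T1 preincubated 15 min with compound in Tris pH 8.0 buffer with MgCl2, DTT, Tween-20 and 2.5 ug/ml poly(dI-dC); started with 200 nM TAMRA/BHQ-2 forked duplex and 2 mM ATP. Unwinding read as fluorescence (525/598 nm), two reads 2 h apart.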
# [15] = biological target: RecQ-like DNA helicase BLM (Homo sapiens) (UniProt P54132); assay: qHTS Validation Assay for Inhibitors of Bloom's syndrome helicase (BLM) (AID 2364)
# Chain of RecQ-like DNA helicase BLM (Homo sapiens) (P54132 whole entry, looked up): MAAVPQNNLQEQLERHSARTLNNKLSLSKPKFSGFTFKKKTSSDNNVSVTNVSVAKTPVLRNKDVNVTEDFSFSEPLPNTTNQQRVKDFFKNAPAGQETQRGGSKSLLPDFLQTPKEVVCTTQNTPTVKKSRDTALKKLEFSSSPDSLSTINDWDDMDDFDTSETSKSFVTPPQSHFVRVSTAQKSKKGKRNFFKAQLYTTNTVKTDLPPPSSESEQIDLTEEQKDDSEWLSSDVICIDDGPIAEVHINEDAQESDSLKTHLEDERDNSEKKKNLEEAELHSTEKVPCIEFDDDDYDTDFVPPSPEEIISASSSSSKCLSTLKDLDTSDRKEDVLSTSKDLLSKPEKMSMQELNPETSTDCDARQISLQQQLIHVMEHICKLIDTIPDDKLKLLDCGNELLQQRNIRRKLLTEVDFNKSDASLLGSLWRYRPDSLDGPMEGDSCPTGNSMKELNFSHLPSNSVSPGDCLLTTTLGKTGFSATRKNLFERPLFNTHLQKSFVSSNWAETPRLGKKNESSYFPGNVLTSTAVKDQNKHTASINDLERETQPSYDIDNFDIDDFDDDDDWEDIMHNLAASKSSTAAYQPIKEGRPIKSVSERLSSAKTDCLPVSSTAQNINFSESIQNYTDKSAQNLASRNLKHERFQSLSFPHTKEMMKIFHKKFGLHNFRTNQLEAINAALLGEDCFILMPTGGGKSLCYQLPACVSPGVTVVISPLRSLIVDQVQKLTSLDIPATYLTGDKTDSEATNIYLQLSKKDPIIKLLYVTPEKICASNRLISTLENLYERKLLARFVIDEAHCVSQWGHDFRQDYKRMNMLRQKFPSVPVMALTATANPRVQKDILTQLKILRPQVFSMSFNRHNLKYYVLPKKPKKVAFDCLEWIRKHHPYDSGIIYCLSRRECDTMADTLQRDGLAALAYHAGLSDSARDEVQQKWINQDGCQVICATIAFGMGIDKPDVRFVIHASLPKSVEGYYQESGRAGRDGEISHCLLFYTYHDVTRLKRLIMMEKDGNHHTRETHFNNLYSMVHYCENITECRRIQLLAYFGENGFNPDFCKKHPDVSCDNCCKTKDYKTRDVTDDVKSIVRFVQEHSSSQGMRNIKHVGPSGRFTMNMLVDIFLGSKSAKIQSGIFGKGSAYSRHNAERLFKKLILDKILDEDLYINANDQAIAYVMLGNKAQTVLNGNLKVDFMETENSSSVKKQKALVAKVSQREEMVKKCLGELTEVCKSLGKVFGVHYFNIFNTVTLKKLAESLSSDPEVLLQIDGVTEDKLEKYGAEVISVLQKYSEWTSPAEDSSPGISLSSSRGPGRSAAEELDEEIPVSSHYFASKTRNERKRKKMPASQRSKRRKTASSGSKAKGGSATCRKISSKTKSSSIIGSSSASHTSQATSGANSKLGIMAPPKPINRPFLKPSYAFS
# Outline: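 Forked 20-bp duplex substrate (200 nM, TAMRA/BHQ-2) plus 2 mM ATP added after 15 min compound preincubation with 50 nM enzyme, pH 8.0, poly(dI-dC) 2.5 ug/ml. Strand separation followed by fluorescence (525/598 nm) over 2 h, normalized to enzyme-free and DMSO controls.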
# [16] = Cytometric Cell-Based qHTS for Inhibitors of the mTORC1 Signaling Pathway in MEF (Tsc2-/-, p53-/-) Cells (AID 2660);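 further: percent of cells above a phospho-rpS6 to PI ratio cutoff in each well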
# Outline: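 Tsc2-/-, p53-/- MEFs (empty vector) exposed to compound 24 h at 37 C, fixed, stained with Alexa-488 anti-phospho-rpS6 Ser235/236 and propidium iodide. Acumen laser scanning; phospho-S6/PI ratio thresholded against 7.5 nM rapamycin, reported as % positive cells.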
# [17] = qHTS for differential inhibitors of proliferation of Plasmodium falciparum line 7G8 (AID 1815);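 further: parasite growth measured after three days of incubation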; further: potency means the concentration at half of the fitted maximal effect
# [18] = High Content Imaging Cell-Based qHTS for Inhibitors of the mTORC1 Signaling Pathway in MEF (Tsc2-/-, p53-/-) Cells (AID 2666);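 further: percent of cells scored positive for phospho-rpS6 Ser235/236 immunostaining by imaging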
# Outline: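 Cells were plated, dosed with compound after 24 hrs, and incubated another 24 hrs at 37 degree Celsius. Fixed cells were immunostained for phospho-rpS6 Ser235/236 and counterstained, and the normalized signal was scored as % active cells against rapamycin and DMSO controls.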
# [19] = measured here: cell count channel max response
# [20] = measured here: lipid channel max response
SMILES,outcome [1],"activity change, negative = inhibition [2]","max response [2, 19]","max response [2, 20]",Potency [3],Potency [4],Potency [5],Potency [6],Potency [7],Potency [8],Potency [9],Potency [10],Potency [11],outcome [12],Potency [13],Potency [14],Potency [15],outcome [16],Potency [17],Potency [18]
CC1CN(S(=O)(=O)c2cccc3cnccc23)CCN1 (stereo not drawn),inactive,1.97% (inactive),5.7%,7.5%,inactive,inactive,inactive,11.2 µM (active),inactive,inactive,inactive,7.94 µM (active),inactive,inactive,inactive,inactive,inactive,inactive,,
O=c1[nH]c2cc([N+](=O)[O-])c([N+](=O)[O-])cc2[nH]c1=O,inactive,3.97% (inactive),-1.11%,2.64%,inactive,inactive,inactive,inactive,inactive,inactive,inactive,,inactive,inactive,inactive,inactive,,inactive,inactive,inactive
Cc1ccccc1CNc1ncnc2c1ncn2C1OC(CO)C(O)C1O (stereo not drawn),inactive,0.209% (inactive),-22.5%,-21.9%,inactive,inactive,,inactive,inactive,inactive,inactive,inactive,inactive,,inactive,inactive,,inactive,inactive,inactive
CN1CCc2cc(O)c(O)cc2C(c2ccccc2)C1 (stereo not drawn),inactive,-0.441% (inactive),31.9%,29.5%,inactive,inactive,inactive,10 µM (active),,12.6 µM (active),,10 µM (active),12.6 µM (active),,inactive,inactive,,inactive,11.2 µM (active),
NCCSSCCN,inactive,3.98% (inactive),9.22%,16.2%,inactive,inactive,inactive,inactive,,inactive,inactive,inactive,inactive,inactive,inactive,inactive,inactive,inactive,inactive,inactive
CC(C)NCC(O)COc1cccc2ccccc12 (stereo not drawn),inactive,10.9% (inactive),7.26%,23.9%,inactive,inactive,inactive,2.51 µM (active),,11.2 µM (active),8.91 µM (active),2.82 µM (active),12.6 µM (active),,inactive,inactive,inactive,inactive,4.47 µM (active),inactive
O=C(/C=C/c1ccc(O)cc1)c1ccc(O)cc1O,inactive,6.63% (inactive) and 0.947% (inactive),1.72% and 46.2%,5.97% and 48.5%,inactive,inactive,,7.94 µM (active),,12.6 µM (active),,10 µM (active),12.6 µM (active),,inactive,inactive,,inactive,10 µM (active),inactive
CN(C)CCC(c1ccc(Cl)cc1)c1ccccn1 (stereo not drawn),inactive,1.75% (inactive),45.4%,46%,inactive,inactive,inactive,,,inactive,,,inactive,,inactive,inactive,inactive,inactive,,
Cn1c(=O)c2[nH]c(-c3ccccc3)nc2n(C)c1=O,inactive,1.32% (inactive),63.6%,55.6%,inactive,inactive,inactive,inactive,inactive,inactive,inactive,,inactive,inactive,inactive,inactive,,inactive,inactive,inactive
O=C(O)CNC(=O)C(CS)Cc1ccccc1 (stereo not drawn),inactive,0.149% (inactive),-2.09%,-2.71%,inactive,inactive,inactive,inactive,inactive,inactive,inactive,inactive,inactive,inactive,inactive,inactive,,inactive,inactive,inactive
O=C(O)c1cc(=O)c2c(Cl)cc(Cl)cc2[nH]1,inactive,4.31% (inactive) and -0.435% (inactive),15.8% and 12.6%,22.3% and 11.7%,inactive,inactive,inactive,inactive,inactive,inactive,inactive,inactive,inactive,inactive,inactive,inactive,,inactive,inactive,inactive
COc1cc(C(O)CO)ccc1OS(=O)(=O)O (stereo not drawn),inactive,0.915% (inactive),-36.7%,-37%,inactive,inactive,inactive,inactive,inactive,inactive,inactive,inactive,inactive,inactive,inactive,inactive,inactive,inactive,inactive,inactive
Ic1ccc(N2CCN(Cc3c[nH]c4ncccc34)CC2)cc1,inactive,0.316% (inactive),-23.2%,-22.2%,inactive,inactive,inactive,,,,inactive,2.51 µM (active),11.2 µM (active),,inactive,inactive,,inactive,,inactive
